Screening results from PubChem.
PI5P4Ka inh – blocks human PI5P4K alpha kinase activity; PI5P4Kalpha enzyme, ADP-Glo luminescence, 60 min; stronger effect = lower value; actives 1.2% (n = 330,000); max response, %; AID 652105; active = max response of -50% or lower; inconclusive = between -30% and -50%; inactive = -30% or higher; also: value at the top dose of about 77 µM
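Quantitative HTS of the MLSMR library against PI5P4Kalpha with substrate. ATP added last at 5 microM final; room temperature, 60 minutes. Remaining ATP depleted, ADP converted and read as luminescence.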
Tb PGK inh – T. brucei PGK inhibition; PGK/GAPDH coupled, Kinase-Glo luminescence, 60 min; Potency, µM (highest dose often 57.5 µM), for the others: at the top dose activity change, negative = inhibition, actives largely listed as inhibitors; actives 0.043% (n = 380,000); AID 602233; also: potency is read from the fitted curve at half-maximal effect; nearly all actives have a fitted effect of over 60% in size
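Luminescent ATP detection (Kinase-Glo Plus) follows a 60-minute room-temperature incubation, with wells lacking PGK as controls. Buffer: 100 mM TEA (pH 7.6), 5 mM MgCl2, 0.01% Tween-20. Coupling enzyme GAPDH (100 nM final) supplies unstable 1,3-BPG in-well.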
GoLoco inh red – blocks human Gai1 binding to RGS12 GoLoco peptide, red readout | Gai1:RGS12 GoLoco peptide FP, rhodamine, 10 min | Potency, µM (highest dose often 61.6 µM), inactives show at the top dose activity, negative = inhibition, actives largely listed as inhibitors | actives 0.44% (n = 230,000) | AID 880; active = well fitted inhibition curve with a large enough effect, not every such curve was filed as active; inactive = no such curve, though single readings can be large or run the other way; also: potency is read from the fitted curve at half-maximal effect; nearly all actives have a fitted effect of over 30% in size
Pin1 inhibitor – blocks the human prolyl isomerase Pin1. actives 0.009% (n = 390,000). Potency, µM (series often up to 115 µM), for inactives: top-dose activity, negative = inhibition, most hits filed as inhibitors. Q13526. Pin1 FP peptide displacement, HiFluor488, 10 min; active = well fitted inhibition curve with a large enough effect in the polarisation, with a control signal flat, not every such curve was filed as active; inconclusive = small, poorly fitted or top-dose-only effect, or effect the other way, or a change in a side signal; inactive = no such curve, though single readings can be large or run the other way; the % refers to the polarisation; also: potency is read from the fitted curve at half-maximal effect
Target sequence (Q13526 whole entry, looked up): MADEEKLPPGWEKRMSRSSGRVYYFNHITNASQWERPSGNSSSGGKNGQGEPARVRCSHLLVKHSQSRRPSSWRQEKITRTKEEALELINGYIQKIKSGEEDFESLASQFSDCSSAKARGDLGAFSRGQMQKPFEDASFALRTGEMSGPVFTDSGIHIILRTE
KAT2A inh – blocks human GCN5L2 histone acetyltransferase; GCN5L2 HAT assay, ThioGlo1 CoA-SH fluorescence; actives 0.21% (n = 390,000); AID 504327; Potency, µM (highest dose often 58.9 µM), inactives show at the top dose activity change, negative = inhibition, most hits filed as inhibitors; Q92830; also: potency is read from the fitted curve at half-maximal effect
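Titration-based screen in which CoA formation is detected via maleimide probe ThioGlo1 (50uM) turning fluorescent on thiol reaction; substrates H3(1-25) 75uM and acetyl-CoA 70uM, GCN5L2 20nM, 20 min incubation at room temperature.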
PI4K2A inh – inhibitors of human PI4K2A | Q9BTU6 | purified PI4K2A, ADP-Glo luminescence, 1 h; stronger effect = lower value | activity change, negative = inhibition, % at 76.9 µM | actives 0.13% (n = 420,000) | AID 1346378; in the data active = activity change below about -50%; inconclusive = mostly about -30% to -49%;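 also: -100% = wells without enzyme as full effect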
Target sequence (Q9BTU6 whole entry, looked up): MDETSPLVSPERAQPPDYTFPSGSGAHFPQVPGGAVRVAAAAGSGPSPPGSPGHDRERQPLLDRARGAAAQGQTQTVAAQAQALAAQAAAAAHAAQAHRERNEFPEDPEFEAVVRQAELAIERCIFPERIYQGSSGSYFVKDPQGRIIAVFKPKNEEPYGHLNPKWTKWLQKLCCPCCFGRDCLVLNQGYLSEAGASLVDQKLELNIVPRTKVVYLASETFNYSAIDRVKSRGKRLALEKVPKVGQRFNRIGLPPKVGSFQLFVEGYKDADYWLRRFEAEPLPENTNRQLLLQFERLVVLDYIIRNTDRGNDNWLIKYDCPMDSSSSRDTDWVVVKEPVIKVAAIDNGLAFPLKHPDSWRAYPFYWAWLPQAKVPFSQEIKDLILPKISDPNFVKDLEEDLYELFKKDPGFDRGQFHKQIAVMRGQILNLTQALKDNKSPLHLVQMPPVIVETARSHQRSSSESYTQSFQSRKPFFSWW
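ADP-Glo luminescence measured ADP generated by PI4K2A enzyme (4 ug/mL before mixing) with 1.2 mM PI substrate (pre-mix) and 300 microM ATP (pre-mix). Tris pH7.5 buffer with MgCl2, Triton X-100; 1 h reaction at ambient temperature.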
* = called active by the depositor; i = inactive; ? = inconclusive; · = no result given; ! = not confirmed by another sample; [ ] = remark or other dose. An excerpt weighted towards active compounds, which were near 1.2% of everything screened. Unless noted, calls follow the shape of the dose curve; as a rule, active = well fitted curve in the direction sought with a large enough effect; inconclusive = small, poorly fitted or top-dose-only effect, or another doubt; inactive = no such curve, though single readings can be large; an effect the other way counts as inactive or inconclusive. Unless noted, % is scaled to controls: 0 for no effect and ±100 for the full control effect.

SMILES	PI5P4Ka inh	Tb PGK inh	GoLoco inh red	Pin1 inhibitor	KAT2A inh	PI4K2A inh
CC[n+]1c(C)sc2sc3ccccc3c21	·	·	11µM*	·	?	·
Cc1nnc(NC(=O)C2C3C=CC(O3)C2C(=O)O)s1 (stereo unspecified)	·	·	-16%	·	-2%	·
NC(=O)c1c(NC(=O)c2ccccc2F)sc2c1CCCC2	-1	6%	·	38%	-11%	2
Cc1ccc(-n2sc3ccccc3c2=O)cc1S(=O)(=O)N1CCCCC1	-111*	i	28µM*	38%	2.2µM*	?
COc1ccc(Cn2c3nc4ccccc4nc3c3c(=O)n(Cc4ccco4)c(C)nc32)cc1	·	·	45%	·	?	·
COc1cccc(C2CC(=O)N3CN(C4CCCCC4)CSC3=C2C#N)c1 (stereo unspecified)	·	i	·	-7%	?	3
COc1cc(/C=C2/C(=O)c3cccc([N+](=O)[O-])c3C2=O)c(Br)cc1O	-60*	-16%	20%	-27%	?	-23
Cc1ccc(C)c(N2CCN(C(=O)CCc3nc(-c4ccccc4C(F)(F)F)no3)CC2)c1	22	-3%	·	12%	-6%	-1
O=C(O)CCCCCNc1nc2ncn(Cc3ccccc3)c2c(=O)[nH]1	·	-2%[11.5 µM]	-6%	0%	0%	-3
O=c1c2ccccc2sn1-c1ccc(S(=O)(=O)N2CCCCC2)cc1	·	-5%	·	3%	·	-1
Cc1cc(C)c(C#N)c(N)n1	-1	-4%	-3%	5%	-4%	3
CN1CCN(C(=O)C2CCCN(S(=O)(=O)c3ccc(Cl)cc3)C2)CC1 (stereo unspecified)	1	-6%	·	9%	-16%	-6
c1ccc(-c2nn[nH]n2)c(Nc2cccc3c2CCCC3)c1	·	·	·	·	18µM*	·
C=C(C)C(=O)Nc1cccc(C2=NOC3(C2)C[C@@H](C(N)=O)N(C(=O)CC(c2ccccc2)c2ccccc2)C3)c1 (stereo partly specified)	?	8.9µM*	7%	-5%	-8%	-5
CC(C)CC(=O)Nc1nc(=S)ss1	-53*	-4%	-6%	1%	-9%	2
CCOC(=O)N1CCC(NC(=O)c2ccc3c(=O)n4c(nc3c2)CCCC4)CC1	0	8%	-6%	?	-11%	0
CC/C(C)=N/Nc1nc(-c2cc3cccc(OC)c3oc2=O)cs1	-60*	3%	8%	?	-4%	-25
Cn1c(N=Nc2ccccc2)nc2ccccc21	-74*	?	7%	-3%	-5%	-87*
Cc1nc(SCc2ccc(O)c([N+](=O)[O-])c2)n[nH]1	-6	-1%	0%	3%	-8%	4
COc1ccccc1N1CCN(c2ccc3ccccc3n2)CC1	3	i	·	-6%	-4%	-22
Cc1cc(C)n2nc(SCC(=O)N3CC(C)CC(C)C3)nc2n1 (stereo unspecified)	-5	-4%	·	4%	-9%	1
COC1=C/C(=C/c2c(N)n3nc(CC(=O)N4CCCCC4)sc3nc2=O)C=CC1=O	-64*	-7%	·	59%	-9%	-5
COc1ccc(S(=O)(=O)c2cn(Cc3ccccc3)c3ccc(OC)cc3c2=O)cc1	·	1%	·	4%	-10%	7
CCN(CC(=O)Nc1ccccc1OC)C(=O)c1cccc(-n2cccc2)c1	-1	i	·	2%	-2%	1
O=C(O)c1ccc2c(c1)S(=O)(=O)c1cc(Cl)ccc1C2=O	-52*	-6%	·	-8%	-2%	-3
SMILES	PI5P4Ka inh	Tb PGK inh	GoLoco inh red	Pin1 inhibitor	KAT2A inh	PI4K2A inh
NC(=O)OC[C@H](O)COc1ccc(Cl)cc1	·	·	7%[21.6 µM]	·	14µM*	·
CN(C)c1ccc(O)c2c1CC1CC3C(N(C)C)C(=O)C(C(N)=O)=C(O)[C@@]3(O)C(=O)C1=C2O (stereo partly specified)	0	1%	·	2%	·	1
CC1=C(C(=O)OCc2ccccc2)C(c2ccccc2OS(=O)(=O)c2ccc([N+](=O)[O-])cc2)NC(=O)N1CCCC(=O)O (stereo unspecified)	-64*	-14%	·	-4%	·	1
Nc1nc(N)c(N=Nc2ccc(SCC(=O)O)cc2)c(=O)[nH]1	-64*	-6%	12%	7%	-10%	-21
NS(=O)(=O)c1ccc(NCc2c(F)cccc2Cl)cc1	·	i	10%	3%	-10%	-4
Cc1nc2c(Cl)cccc2[nH]1	-2	-7%	1%	-9%	-1%	7
Cc1ccc(-c2[nH]nc3c2C(c2ccsc2)C(C#N)=C(N)O3)cc1 (stereo unspecified)	-52*	-3%	4%	-3%	-1%	-1
CN(C)S(=O)(=O)c1cccc(-c2nn(-c3ccccc3)cc2/C=C(\C#N)c2nc3ccccc3[nH]2)c1	-5	-5%	7%	?	-24%	3
COC1=CC(=O)C(O)=C(CCCCCCC/C=C/CCCCCCCC2=C(O)C(=O)C=C(OC)C2=O)C1=O	-75*	?	·	·	·	-12
COC(=O)CSc1nnc(-c2ccccn2)n1N	1	15%	5%	1%	2%	3
CCN1CCN(Cc2nc3cc(NC(=O)c4cccc([N+](=O)[O-])c4)ccc3n2CC)CC1	·	2%	·	-20%	1%	2
CCOn1c(=O)c(-c2cc(OC)ccc2OC)[n+]([O-])c2ccccc21	-2	1%	·	0%	-7%	-1
CCCCCCCCCCCCCCCC[N+](C)(C)CC	-63*	11%	·	6%	-2%	1
CCN(CC)C(=O)COc1ccc(-c2nnc(Nc3ccc(OC)c(C(=O)NC)c3)c3ccccc23)cc1	3	-8%	13%	-3%	-4%	-2
O=C(O/N=C1/CCSc2ccccc21)c1ccc(F)cc1	·	-6%	9%	8%	13%	-7
CC(=O)N(c1ccccc1C)C1CCCC1	-8	10%	-2%	10%	-4%	-1
CC1=NN(c2ccc(S(=O)(=O)O)cc2Cl)C(=O)C1	1	-3%	3%	-13%	-5%	-61*
CCOC(=O)[C@]12CCCC=C1N(Cc1ccccc1)C(=O)[C@H](CC(=O)NCCCCc1ccccc1)C2	6	·	·	·	·	1
CCNc1c(NCC)c(=O)c1=O	-4	9%	5%	-5%	-3%	-24
